# Source: PubChem BioAssay (EPA / NIEHS)
# Inconclusive results are not listed. The source made the active and inactive calls. Rule for the calls: active = hit-call score of the fitted dose curve at least 0.9, where 1 is the maximum; inconclusive = response in the unintended direction; inactive = score below 0.9.
# How the values were obtained:
# [1] = TOX21_p53_BLA_p2_viability: Viability Assessment in the Tox21 HCT-116 p53 Agonism Beta-lactamase Assay, Phase 2 (AID 2283591);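 note: compound exposure lasted 16 h at 37 °C; actives lower the ATP signal meaning cytotoxicity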
# Method in brief: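 HCT116 p53-bla cells, 4000/well, dosed after 5 h plating (217-fold dilution of DMSO stocks) and incubated 16 h at 37C. Viability taken as cellular ATP by CellTiter-Glo luminescence after 30 min RT; signal loss marks cytotoxicity.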
# [2] = molecular target: Cellular tumor antigen p53 (Homo sapiens) (UniProt P04637); test: TOX21_p53_BLA_p2_ratio: Tox21 HCT-116 p53 Agonism Beta-lactamase Assay, Ratio, Phase 2 (AID 2283592)
# Method in brief: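 Cleaved-to-uncleaved substrate ratio (460 vs 530 nm) measured in HCT116 cells with an inducible beta-lactamase reporter linked to p53 activity. Compounds incubated 16 h at 37C before 2 h room-temperature CCF4-AM loading.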
# [3] = molecular target: Cellular tumor antigen p53 (Homo sapiens) (UniProt P04637); test: TOX21_p53_BLA_p3_ratio: Tox21 HCT-116 p53 Agonism Beta-lactamase Assay, Ratio, Phase 3 (AID 2283596)
# Method in brief: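 Cells were seeded at 4000/well, rested 5 h at 37C, then dosed with DMSO compound solutions (217-fold dilution) for 16 h. CCF4-AM substrate was loaded for 2 h at room temperature, and the 460/530 nm emission ratio was fitted for gain of signal versus DMSO.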
# [4] = TOX21_p53_BLA_p4_viability: Viability Assessment in the Tox21 HCT-116 p53 Agonism Beta-lactamase Assay, Phase 4 (AID 2283597);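 note: hits lower the luminescence signal meaning cytotoxicity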
# Method in brief: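 Viability is taken as cellular ATP: after 16 h compound exposure of HCT116 cells and a 2 h room-temperature CCF4-AM substrate step, CellTiter-Glo reagent is added and luminescence is measured 30 min later.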
# [5] = molecular target: Cellular tumor antigen p53 (Homo sapiens) (UniProt P04637); test: TOX21_p53_BLA_p5_ratio: Tox21 HCT-116 p53 Agonism Beta-lactamase Assay, Ratio, Phase 5 (AID 2283599)
# Method in brief: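 HCT-116 p53-bla cells (4000/well) plated 5 h, dosed with compound (217-fold DMSO dilution) for 16 h at 37 C; CCF4-AM substrate 2 h at room temperature. Activity is the 460/530 nm emission ratio (405 nm excitation), fitted in gain-of-signal direction versus DMSO.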
# [6] = TOX21_p53_BLA_p5_viability: Viability Assessment in the Tox21 HCT-116 p53 Agonism Beta-lactamase Assay, Phase 5 (AID 2283600)
# Method in brief: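 Viability is taken from cellular ATP content, measured by luciferase luminescence in the same wells after the beta-lactamase ratio read. Cells are seeded at 4000 per well and exposed to DMSO-dissolved compounds, diluted 217-fold, for 16 h.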
# [7] = molecular target: Cellular tumor antigen p53 (Homo sapiens) (UniProt P04637); test: TOX21_p53_BLA_p4_ratio: Tox21 HCT-116 p53 Agonism Beta-lactamase Assay, Ratio, Phase 4 (AID 2283601)
# Method in brief: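 HCT-116 p53 beta-lactamase reporter cells (4000/well) preincubated 5 h, then compound (217-fold dilution of DMSO stock) for 16 h at 37C. CCF4-AM substrate added 2 h at room temperature; 460/530 nm emission ratio fitted upward versus DMSO.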
# Cellular tumor antigen p53 (Homo sapiens), sequence (P04637 whole entry, looked up): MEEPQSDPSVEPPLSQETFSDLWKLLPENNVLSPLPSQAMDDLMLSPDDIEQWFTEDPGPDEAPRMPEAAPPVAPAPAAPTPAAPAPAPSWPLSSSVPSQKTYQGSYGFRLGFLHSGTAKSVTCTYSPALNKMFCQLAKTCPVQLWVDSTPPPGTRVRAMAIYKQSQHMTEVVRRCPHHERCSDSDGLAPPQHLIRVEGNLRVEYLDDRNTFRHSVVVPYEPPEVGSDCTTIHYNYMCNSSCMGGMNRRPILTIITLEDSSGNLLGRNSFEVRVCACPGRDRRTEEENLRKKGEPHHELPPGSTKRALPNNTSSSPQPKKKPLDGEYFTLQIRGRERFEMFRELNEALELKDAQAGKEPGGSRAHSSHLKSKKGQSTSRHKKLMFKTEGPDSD
Structure (SMILES),outcome [1],outcome [2],outcome [3],outcome [4],outcome [5],outcome [6],outcome [7],AC50 [5],AC50 [1],AC50 [2],AC50 [4],AC50 [3],AC50 [7]
CCCCCCOc1ccccc1C(N)=O,inactive,inactive,inactive,inactive,inactive,inactive,,,,,,,
CC1=CC(=O)CC(C)(C)C1=O,inactive,inactive,inactive,inactive,inactive,inactive,inactive,,,,,,
O=C=Nc1ccc(Cc2ccc(N=C=O)cc2)cc1,inactive,inactive,inactive,inactive,inactive,inactive,inactive,,,,,,
Clc1ccc2n[nH]nc2c1,inactive,inactive,inactive,inactive,,inactive,inactive,55.7 µM (active),,,,,
NC(=S)N=Nc1ccc(NN=C(N)N)cc1,inactive,inactive,inactive,inactive,inactive,inactive,inactive,,,,,,
CCCCC1C(=O)N(c2ccccc2)N(c2ccc(O)cc2)C1=O (configuration not stated),,,inactive,,,inactive,inactive,15.4 µM (active),19 µM (active),15.8 µM (active),17 µM (active),,
O=CC(=O)c1ccccc1,inactive,inactive,inactive,inactive,inactive,inactive,inactive,,,,,,
CCC=CC#N,inactive,inactive,inactive,inactive,inactive,inactive,inactive,,,,,,
O=C(OCC(COC(=O)c1ccccc1)(COC(=O)c1ccccc1)COC(=O)c1ccccc1)c1ccccc1,inactive,inactive,,inactive,inactive,inactive,inactive,,,,,54.3 µM (active),
CS(=O)(=O)c1ccc([C@@H](O)[C@@H](CO)NC(=O)C(Cl)Cl)cc1,inactive,inactive,inactive,inactive,inactive,inactive,inactive,,,,,,
CC(C)[N+]1(C)[C@@H]2CC[C@H]1CC(OC(=O)C(CO)c1ccccc1)C2 (some centres not stated),inactive,inactive,inactive,inactive,inactive,inactive,inactive,,,,,,
N[C@@H](CSSC[C@H](N)C(=O)O)C(=O)O,inactive,inactive,inactive,inactive,inactive,inactive,inactive,,,,,,
C[C@H]1[C@@H](OC(=O)CCC(=O)O)O[C@@H]2OC3(C)CC[C@H]4[C@H](C)CC[C@@H]1[C@@]24OO3,inactive,inactive,inactive,inactive,inactive,inactive,inactive,,,,,,
ClC(Cl)(Cl)c1ccc(C(Cl)(Cl)Cl)cc1,inactive,inactive,inactive,inactive,inactive,inactive,,,,,,,
O=C(O)C(S)C(S)C(=O)O (configuration not stated),inactive,inactive,inactive,inactive,inactive,inactive,inactive,,,,,,
Cc1ncc(CO)c(CN)c1O,inactive,inactive,inactive,inactive,inactive,inactive,inactive,,,,,,
CC(=O)O[C@H]1CC[C@@]2(C)C(=CC[C@H]3[C@@H]4CC[C@H](C(C)=O)[C@@]4(C)CC[C@@H]32)C1,inactive,inactive,inactive,inactive,inactive,inactive,inactive,,,,,,
CCc1cccc2c3c([nH]c12)C(CC)(CC(=O)O)OCC3 (configuration not stated),inactive,inactive,inactive,inactive,inactive,inactive,inactive,,,,,,
CC(C)NC(=O)c1ccccc1N,inactive,inactive,inactive,inactive,inactive,inactive,inactive,,,,,,
CCCCCCCCCCCCCCCCCCCCCC(=O)Nc1ccn([C@@H]2O[C@H](CO)[C@@H](O)[C@@H]2O)c(=O)n1,inactive,,,inactive,inactive,inactive,,,,19 µM (active),,23 µM (active),14.3 µM (active)
CCCCN=C(N)N=C(N)N,inactive,inactive,inactive,inactive,inactive,inactive,inactive,,,,,,
CCN(Cc1ccccc1)c1ccccc1,inactive,inactive,inactive,inactive,inactive,inactive,inactive,,,,,,
CN(C)c1ccc(C2(c3ccc(N(C)C)cc3)OC(=O)c3cc(N(C)C)ccc32)cc1,inactive,,,inactive,inactive,inactive,,,,60.7 µM (active),,13.5 µM (active),38.5 µM (active)
CCCCOC(=O)CC,inactive,inactive,inactive,inactive,inactive,inactive,,,,,,,
CC1(O)CCC(C(C)(C)O)CC1 (configuration not stated),inactive,inactive,inactive,inactive,inactive,inactive,inactive,,,,,,
FC(F)OC(Cl)C(F)(F)F (configuration not stated),inactive,inactive,inactive,inactive,inactive,inactive,inactive,,,,,,
OCC(O)[C@@H](O)[C@H](O)[C@H](O)CO[C@H]1O[C@H](CO)[C@@H](O)[C@H](O)[C@H]1O (some centres not stated),inactive,inactive,inactive,inactive,inactive,inactive,inactive,,,,,,
Cc1ccccc1C(=O)N1CC/C(=N\OS(=O)(=O)O)c2ccc(Cl)cc21,inactive,inactive,inactive,inactive,inactive,inactive,inactive,,,,,,
CC(C)NCC(O)COc1ccc(COCCOC(C)C)cc1 (configuration not stated),inactive,inactive,inactive,inactive,inactive,inactive,inactive,,,,,,
CCN(CC)CCOCCOC(=O)C(CC)(CC)c1ccccc1,inactive,inactive,inactive,inactive,inactive,inactive,inactive,,,,,,
